This is a sample that favours compounds with a hit; in the whole collection about 21% have one here.
Cycloheximide cs: Cycloheximide Counterscreen for Small Molecule Inhibitors of Shiga Toxin | AID 2314, 2010 | hit rate 12% among 300,000 | max response, % | cell reporter, cycloheximide protein synthesis inhibition counterscreen; in the data active = max response mostly above about 13%, no sharp cut-off; inactive = mostly below about 14%; also: read at 38.3 µM for the half of the compounds with a filed dose
Pf growth 48h: Primary qHTS for delayed death inhibitors of the malarial parasite plastid, 48 hour incubation | Potency, µM (doses to about 28.7 µM), actives largely listed as inhibitors | P. falciparum luciferase growth in erythrocytes, 48 h | hit rate 5.9% among 310,000
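In quantitative HTS format, infected erythrocytes bearing luciferase-reporter parasites were treated for a single generation at 37 C. Luminescence after adding detection reagent served as the growth measure.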
Pf growth 96h: Primary qHTS for delayed death inhibitors of the malarial parasite plastid, 96 hour incubation; P. falciparum luciferase reporter growth, 96 h; Potency, µM (top dose mostly 28.7 µM), actives largely listed as inhibitors; hit rate 6.9% among 320,000
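Two parasite generations (96 h, 37 C, 5% CO2) of compound exposure in infected erythrocytes (0.05% parasitemia, 2% hematocrit). Luciferase-reporter P. falciparum; decreased luminescence indicates inhibited growth, aimed at apicoplast-acting delayed death.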
Shiga inhibitor: A qHTS for Small Molecule Inhibitors of Shiga Toxin; inhibition, % at 38.7 µM; Vero cells, Shiga toxin protein synthesis inhibition reporter; hit rate 9.2% among 290,000; AID 2315, 2010; in the data active = inhibition mostly above about 28%, no sharp cut-off; inactive = mostly below about 43%
Each line names hits and unclear results; the compound was inactive in the other large screens. Unless noted, calls follow the shape of the dose curve; as a rule, active = well fitted inhibition curve with a large enough effect; inconclusive = small, poorly fitted or top-dose-only effect, or another doubt; inactive = no such curve, though single readings can be large or run the other way.

COC(=O)CCC/C=C1/SCC(NC(=O)c2ccccc2)C1=O (stereo not drawn)	Pf growth 96h 9.3µM (no result: Pf growth 48h)
C/C=C/C(=O)[C@@H](C)[C@@H](/C=C/C[Si](C)(C)C)c1ccccc1	none (no result: Pf growth 48h, Pf growth 96h)
Cc1ccc(-c2ccnc(-c3ccc(O)cc3)n2)cc1	Cycloheximide cs 31.5, Shiga inhibitor 80.1
O=C(O)Cn1nc(-c2ccccc2)cc1-c1ccccc1	none
CCCn1c(CN(C)Cc2ccccc2)nc2c1c(=O)n(C)c(=O)n2C	none
Oc1ccc(Cl)cc1CNc1cccc2cccnc12	Pf growth 48h inconclusive
Cc1ccc(NC(=O)C(Nc2ccccc2)c2ccccc2)cc1 (stereo not drawn)	Pf growth 96h inconclusive
O=C(O)c1ccccc1OCCOc1ccccc1	none
COc1cc(OC)c(C(=O)OCC(=O)NCCC2=CCCCC2)cc1OC	Pf growth 96h inconclusive (no result: Cycloheximide cs, Shiga inhibitor)
CCC(=O)Nc1nc(N)n(-c2ccccc2)n1	none (no result: Pf growth 48h)
CCCCC(=O)N1C/C=C\C(c2ccc(OC)cc2)N(Cc2ccc(F)cc2)C(=O)C1Cc1ccccc1 (stereo not drawn)	none (no result: Pf growth 48h, Pf growth 96h)
Cc1ccccc1NC(=S)NCc1ccco1	Pf growth 96h 0.329µM
CCOC(=O)C1=C(C)N=c2s/c(=C\c3ccc(OCC(=O)O)cc3)c(=O)n2C1c1ccccc1 (stereo not drawn)	Pf growth 48h 7.4µM, Pf growth 96h 10µM
O=c1c(O)c(-c2ccc(O)c(O)c2)oc2cc(O)cc(O)c12	Cycloheximide cs 30.1, Pf growth 48h inconclusive
COc1ccc(NC(=O)c2csc(Cc3ccccc3)n2)cc1	Cycloheximide cs 43 (no result: Pf growth 96h)
O=C(/C=C/c1ccccc1Cl)NCc1cccs1	Cycloheximide cs 48, Shiga inhibitor 89
O=C1N=C(N2CCC(Cc3ccccc3)CC2)S/C1=C/c1cn[nH]c1-c1ccccc1	Pf growth 48h inconclusive, Pf growth 96h inconclusive
O=c1[nH]c2ccccc2nc1NCc1ccccc1	Pf growth 96h 4.7µM
CCC1SC(C)C/C(=N/NC(N)=O)C1C (stereo not drawn)	Cycloheximide cs 35
CC(C)c1onc(C(=O)NCc2ccc(Cl)cc2)c1[N+](=O)[O-]	Pf growth 48h inconclusive
O=C(c1cc(F)c(F)cc1Cl)N1CCN(c2ncccn2)CC1	Pf growth 96h 5.2µM
COCCn1c(C)cc(/C=C2/NC(=O)N(c3cccc(Cl)c3)C2=O)c1C	Cycloheximide cs 38, Pf growth 96h inconclusive, Shiga inhibitor 64
CCCc1cc(=O)oc2cc(C)cc(OC(C)C(=O)NCc3ccccn3)c12 (stereo not drawn)	Pf growth 48h 2.62µM, Pf growth 96h 2.33µM
O=C(CCN1CCN(Cc2ccccc2)CC1)Nc1ccc(OCc2ccccc2)cc1	Pf growth 96h inconclusive (no result: Pf growth 48h)
O=C(NCCc1csc(-c2ccccc2)n1)c1ccco1	Pf growth 48h inconclusive
COc1ccc(-c2nc(-c3ccccc3)nc(N3CCN(C)CC3)c2C#N)cc1	Pf growth 48h inconclusive, Pf growth 96h 13.1µM
O=C(O)c1ccccc1-c1ccccc1C(=O)NNc1ccc([N+](=O)[O-])cc1	none
CCC1(C)Cc2c(sc3nc(NC)n(C)c(=O)c23)CO1 (stereo not drawn)	Cycloheximide cs 67.2, Pf growth 48h inconclusive, Pf growth 96h inconclusive
O=C(COC(=O)c1ccccc1Cl)NCCC1=CCCCC1	Cycloheximide cs 31, Shiga inhibitor 83
S=c1sc(SCCOc2ccccc2)nn1-c1ccccc1	none
Cc1ccc(NC(=O)c2ccc3snnc3c2)cc1	Cycloheximide cs 18.1
CCC(=O)N/C(N)=N/c1nc(C)c2cc(OC)ccc2n1	Cycloheximide cs 23, Pf growth 48h 3.3µM, Shiga inhibitor 71
CCOc1nc(-c2ccccc2)ccc1-c1noc(-c2ccco2)n1	Pf growth 48h inconclusive
O=[N+]([O-])c1ccc(N2CCc3ccccc3C2)nc1	Cycloheximide cs 28, Shiga inhibitor 54
CC(=O)Nc1cccc(NC(=O)CSc2nccn2Cc2ccco2)c1	Pf growth 96h inconclusive
CCOC(=O)C(SP(=S)(OC)OC)c1ccccc1 (stereo not drawn)	none (no result: Pf growth 48h, Pf growth 96h)
COC(=O)c1cc2c(s1)c1cnn(Cc3ccccc3F)c(=O)c1n2C	Pf growth 96h inconclusive (no result: Cycloheximide cs, Shiga inhibitor)
CCCCn1c(N)c(N(CC(C)C)C(=O)C2CC(=O)N(Cc3ccco3)C2)c(=O)[nH]c1=O (stereo not drawn)	Pf growth 96h inconclusive
O=C(NC(=O)c1ccccc1O)c1ccc(C(F)(F)F)cc1	Pf growth 48h inconclusive, Pf growth 96h 2.33µM
C=CCc1cc(F)c(S(=O)(=O)N2CCN(S(=O)(=O)c3ccc4c(c3)OCCO4)CC2)cc1F	none (no result: Pf growth 48h, Pf growth 96h)
CC1CN(c2ccc(S(=O)(=O)N3CCCC3)cn2)CC(C)O1 (stereo not drawn)	none
CCOc1ccc(S(=O)(=O)N2CCOCC2)cc1NC(=O)CN1C(=O)NC(C)(c2ccc(C)cc2)C1=O (stereo not drawn)	Pf growth 48h 10µM, Pf growth 96h inconclusive (no result: Cycloheximide cs, Shiga inhibitor)
S=C(Nc1cccc(Cl)c1)NC1CCCCC1	Pf growth 48h inconclusive
Cc1ccc(C(=O)CSC2=C(C#N)C(c3ccco3)C3=C(CC(C)(C)CC3=O)N2)cc1 (stereo not drawn)	none (no result: Pf growth 48h)
CC(C(=O)Nc1cccc([N+](=O)[O-])c1)N1CCN(C/C=C/c2ccccc2)CC1 (stereo not drawn)	Pf growth 48h inconclusive, Pf growth 96h 13.1µM
CCOc1ccccc1NC(=O)CN1C(=O)C(=O)N(Cc2ccco2)C1=O	Pf growth 48h 12µM
Cc1ccc(C(=O)Nc2ccc3c(c2)OCCO3)c(C)c1	none
Clc1ccccc1/C=C/c1ccnc2ccccc12	Cycloheximide cs 45.7, Pf growth 96h inconclusive, Shiga inhibitor 62.8
CCOC(=O)C1CCCN(C(=O)Cn2nc(Cc3cccnc3)c3ccccc3c2=O)C1 (stereo not drawn)	Pf growth 96h 7.4µM (no result: Pf growth 48h)
O=S(=O)(c1ccccc1)c1cnc(-c2ccccc2)nc1N1CCCC1	none
C/C(=N\NC(=O)c1c([N+](=O)[O-])c(C)nn1C)c1ccc(NC(=O)C2CCCC2)cc1	none
COc1ccc(NC(=O)C(=O)NCC(c2ccco2)N2CCc3ccccc3C2)cc1OC (stereo not drawn)	Pf growth 48h 12µM, Pf growth 96h inconclusive (no result: Cycloheximide cs, Shiga inhibitor)
COc1ccc(CC(=O)Oc2ccc(C)cc2Br)cc1OC	none
Cc1ccc(NC(=O)CSCC(=O)NCc2ccco2)cc1	none (no result: Cycloheximide cs, Shiga inhibitor)
O=C(COC(=O)c1cccc(O)c1)Nc1ccc(N2CCOCC2)cc1	Pf growth 96h inconclusive (no result: Cycloheximide cs, Shiga inhibitor)
CC1CC(C)CN(CC(O)COCCOc2ccc(Br)cc2)C1 (stereo not drawn)	Pf growth 48h 9.28µM, Pf growth 96h inconclusive
CCOC(=O)C1(Cc2ccccc2)CCN(Cc2cn(CC(=O)OC)c3ccccc23)CC1	Pf growth 48h inconclusive, Pf growth 96h 5.2µM
CCOc1ccc(C(C(=O)NC2CCCC2)N(Cc2ccccc2)C(=O)c2nsc(Cl)c2Cl)cc1 (stereo not drawn)	Cycloheximide cs 15, Pf growth 48h 13µM, Pf growth 96h inconclusive
CCOC(=O)C1(CC/C(C)=N\NC(N)=O)CC(C)(C)OC1=O (stereo not drawn)	none
O=C(N/N=C/c1ccc([N+](=O)[O-])o1)c1cn2ccc3ccccc3c2n1	Pf growth 48h 1.3µM, Pf growth 96h inconclusive

Assay outcomes deposited in PubChem BioAssay by National Center for Advancing Translational Sciences (NCATS).
